Consider 63 compounds from PubChem BioAssay AID1851 (National Center for Advancing Translational Sciences (NCATS), 2009).

The campaign covered roughly 16,000 compounds. About 5,700 (36%) were called active. About 24% were inconclusive and are not listed. The list shows a part of the results. A number with no mark means an inactive call. Calls come from the whole dose curve; as a rule, active = well fitted curve in the direction sought with a large enough effect; inconclusive = small, poorly fitted or top-dose-only effect, or effect the other way; inactive = no such curve, though single readings can be large or run the other way.
% is set by controls: 0 for no effect and ±100 for the full control effect.

In this test the target is Cytochrome P450 1A2 (Homo sapiens) (UniProt P05177). Kind of test: Cytochrome panel assay with activity outcomes. The following applies: recombinant CYP, pro-luciferin dealkylation, luminescence, p450-cyp1a2; series mostly up to 57.1 µM.
Sequence of Cytochrome P450 1A2 (Homo sapiens) (P05177 whole entry, looked up): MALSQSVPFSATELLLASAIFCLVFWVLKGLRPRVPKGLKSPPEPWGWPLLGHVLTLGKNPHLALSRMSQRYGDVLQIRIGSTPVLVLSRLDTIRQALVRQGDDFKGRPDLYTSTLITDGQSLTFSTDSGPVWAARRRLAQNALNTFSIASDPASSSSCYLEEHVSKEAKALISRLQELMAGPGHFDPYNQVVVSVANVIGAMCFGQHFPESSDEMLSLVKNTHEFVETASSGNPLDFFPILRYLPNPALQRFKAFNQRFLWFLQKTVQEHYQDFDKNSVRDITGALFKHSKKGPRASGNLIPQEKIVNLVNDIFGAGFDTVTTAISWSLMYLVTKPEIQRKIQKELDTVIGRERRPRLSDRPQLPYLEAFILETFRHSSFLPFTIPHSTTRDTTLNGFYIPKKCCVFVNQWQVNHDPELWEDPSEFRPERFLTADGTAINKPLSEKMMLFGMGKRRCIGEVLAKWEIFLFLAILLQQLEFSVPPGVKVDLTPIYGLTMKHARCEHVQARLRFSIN
On to `NC(=O)CNC(=O)[C@@H]1CC2(CC(c3ccc(Cl)cc3)=NO2)CN1C(=O)c1ccccc1` (stereo partly drawn), for which the AC50 entry is “inactive”. On the same count and under the same terms, as for `CCOC(=O)c1c(C)[nH]c2ccc3c(c12)CN1CCc2cc(OC)ccc2[C@@H]1O3`, the figure is 0.158 µM (active); as for `CC(C)CCNC1=NCCCCC1`, “inactive”; as for `CCCCCC1=C2CNC(CCC)(C(=O)OC)C=C2C(C)C1=O` (stereo not drawn), 31.6 µM (active). On the same count and under the same terms, as for `CN(C)C(=O)c1ccc(-c2cncnc2NCc2cccs2)cc1`, the figure is 20 µM (active); as for `Cc1n[nH]c(=O)[nH]c1=O`, “inactive”; as for `COc1ccc(N2C(N)=NC(N)=NC2(C)C)cc1`, “inactive”. With `Cc1cnc2cc(Cl)ccc2c1SCC(=O)O`, the activity, negative = inhibition was -2.26% [at 2.29 µM]. As to `CC1CCN(C(=O)CN(C)S(=O)(=O)c2cccc3nsnc23)CC1`, the AC50 result is “inactive”. As to `CCCCN1CCC(n2c(=O)[nH]c3ccccc32)CC1`, the AC50 entry was “inactive”. `Cc1ccc(C(=O)NNC(=O)CSc2nnc3c(n2)[nH]c2ccc(F)cc23)cc1`: the AC50 entry was “inactive”.

As for `CC(=O)OC[C@@H]1O[C@H](CCO/N=C\[C@@H](C)[C@H](OCc2ccccc2)C(C)C)C=C[C@@H]1OC(C)=O`, the activity, negative = inhibition is 9.09% [at 11.4 µM]. On to `COc1cccc(Nc2nc(-c3ccc(O)cc3)cs2)c1`, for which the AC50 is 1 µM (active). For `COc1ccc(CONS(=O)(=O)c2ccc(NC(C)=O)cc2)cc1Cl`, the AC50 was 14.1 µM (active). Still for that read-out and setting: in the case of `O=C(COc1ccccc1-c1ccccc1)N/N=C/c1cccc2ccccc12` it was 0.794 µM (active). Still for that read-out and setting: in the case of `CNc1cc(OC)c(C(=O)N[C@@H]2CCN(Cc3ccccc3)[C@H]2C)cc1Cl` it was 31.6 µM (active); in that of `O=C(COc1cccc2ccccc12)N1c2ccccc2CCc2ccccc21`, 6.31 µM (active); in that of `CC(C)NC[C@H](O)c1cc(O)cc(O)c1`, “inactive”. With `CC(=O)c1cnc2c(C(=O)O)cnn2c1C`, the AC50 result is “inactive”.

For the compound `NC(=O)C1CCN(C(=O)OCc2ccccc2)CC1`, the AC50 result was “inactive”. On the same count and under the same terms, in the case of `Clc1ccc(Sc2ccc(/C=N/n3cnnc3)o2)cc1` it was 14.1 µM (active).

`Cc1oc(-c2ccccc2F)nc1CSCC(=O)NCc1ccc2c(c1)OCO2`: the AC50 was 1.58 µM (active).

Regarding `O=C(CCC(=O)Nc1ccccc1)NNC(=O)c1cccs1`, the AC50 entry was “inactive”.

Turning to `COc1ccc(OC)c(Nc2nc(-c3cccc([N+](=O)[O-])c3)nc3ccccc23)c1`, the AC50 result was “inactive”. The same measure, in the same setting: as for `COC(=O)c1sccc1NC(=O)CSc1cc(Cl)ccc1Cl`, the figure is 2.51 µM (active).

In the case of `Cn1c2c(c(=O)n(C)c1=O)[C@@H]1c3c(ccc4ccccc34)OC[C@@H]1CO2`, the AC50 result was “inactive”. Still for that read-out and setting: as for `CC1CC(OCC(O)CN2CCN(Cc3ccccc3)CC2)CC(C)(C)C1` (stereo not drawn), the entry is “inactive”. On to `O=S(=O)(N/N=C\c1cn(-c2ccccc2)nc1-c1ccccc1)c1ccccc1`, for which the AC50 is 3.55 µM (active). Same read-out and setting: in the case of `O=C(Nc1ccc(Br)cc1)c1ccc(CSC2=NCCS2)cc1` it was “inactive”; in that of `O=C(O)c1ccccc1N/N=C\c1ccnc2ccccc12`, 11.2 µM (active). The same measure, in the same setting: as for `CC(=O)NN1C(=O)c2ccc(Oc3ccc([N+](=O)[O-])cc3)cc2C1=O`, the entry is “inactive”; as for `Cc1sc(NC(=O)c2ccco2)c(C(c2cccnc2)N2CCN(C)CC2)c1C` (stereo not drawn), “inactive”.

Regarding `COc1ccc(Oc2ncc3ncc(=O)n(Cc4cccs4)c3n2)cc1`, the AC50 was 10 µM (active). The same measure, in the same setting: as for `O=C1CC(=O)N(CCc2ccc(F)cc2)C(=O)N1`, the entry is “inactive”.

With `Cc1[nH]nc2nc(SCC(=O)NCC3CCCO3)n(-c3ccc(Br)cc3)c(=N)c12` (stereo not drawn), the AC50 was 10 µM (active).

On to `O=C(CSc1nnc(-c2ccco2)n1-c1ccccc1)NCc1ccco1`, for which the AC50 entry is “inactive”. Turning to `COc1ccc(O[C@H]2C=C[C@@H](c3ccccc3)O[C@H]2COC(=O)N2CCCCC2)cc1`, the activity, negative = inhibition was -4.44% [at 11.4 µM]. As for `COCCNc1cc(-c2ccccc2C)ncn1`, the AC50 is 15.8 µM (active). On the same count and under the same terms, in the case of `COC(=O)[C@@]1(Cc2ccccc2)[C@H]2c3cc(C(=O)N4CCCC4)n(Cc4ccsc4Br)c3C[C@H]2CN1C(=O)c1ccccc1` it was “inactive”; in that of `O=c1cc(CSc2nnc(-c3cccnc3)n2-c2ccccc2F)nc2sccn12`, “inactive”; in that of `CC(C)(C)C(=O)NC(=S)NCCc1ccccc1`, 7.08 µM (active). The same measure, in the same setting: in the case of `COc1cc(C2C(C#N)=C(N)N(Nc3ccccc3)C3=C2C(=O)CC(C)(C)C3)ccc1OCc1ccccc1` (stereo not drawn) it was “inactive”. `Nc1ccc(O)c(C(=O)O)c1`: the activity, negative = inhibition is -7.04% [at 25.6 µM].

For `C[C@@H](CSC(=N)N)C(N)=O`, the activity, negative = inhibition was -6.57% [at 2.29 µM]. As for `CC(=O)[C@H]([C@@H](c1ccccc1)N1CCOCC1)N1CCOCC1`, the activity, negative = inhibition is 2.19% [at 11.4 µM].

With `CO[C@@H]1COC(=O)[C@H]2CCCN2C(=O)C/C=C\[C@@H](C)[C@H](OC)COC(=O)[C@H]2CCCN2C(=O)C/C=C\[C@H]1C`, the activity, negative = inhibition is -18.1% [at 11.4 µM]. With `CCCCSc1nnc(-c2cc3c(C(F)(F)F)nn(C)c3s2)n1C`, the AC50 was 14.1 µM (active). On to `CC(C)c1ccc(CNc2cc(N3CCCC3)ccc2[N+](=O)[O-])cc1`, for which the half-maximal activity concentration (AC50) was 3.16 µM (active). In the case of `N#Cc1ccc(C(c2nnnn2C2CCCC2)N2CCC(Cc3ccccc3)CC2)cc1` (stereo not drawn), the AC50 entry is “inactive”. As for `Clc1ccc(CSCCc2ccncc2)cc1Cl`, the AC50 was 0.316 µM (active). On the same count and under the same terms, as for `C#CC[N+](CC)(CC)CC#Cc1cccc(Cl)c1`, the entry is “inactive”; as for `COc1ccc(NC(=O)c2ccc(-c3ccc(-c4noc(C)n4)cc3C)cc2)cc1N1CCN(C)CC1`, “inactive”. The same measure, in the same setting: as for `COc1ccc(CNc2ncnc3ccc(-c4ccccc4C#N)cc23)c(OC)c1`, the figure is 6.31 µM (active); as for `CN(C)c1ncc2nc(CCc3ccccc3)c(=O)n(CCc3ccccc3)c2n1`, 6.31 µM (active). On to `NC(N)=NNC(=O)C(=O)O`, for which the activity, negative = inhibition is -1.69% [at 11.4 µM]. Same read-out and setting: as for `CN1CCc2[nH]nc(-c3n[nH]c4c3CN(C)CC4)c2C1`, the figure is -15.6% [at 11.4 µM]; as for `CO[C@H]1COC(=O)C/C=C\[C@@H](C)[C@H](OC)COC(=O)[C@H]2CCCN2C(=O)C/C=C\[C@@H]1C`, 3.92% [at 11.4 µM]. For `O=C(c1cccc(C(F)(F)F)c1)N1CCC(O)(CS(=O)(=O)Cc2ccccc2)CC1`, the AC50 result is “inactive”. On the same count and under the same terms, as for `CCOC(=O)N1CCC(NC(=O)CCC(=O)N2CCOc3ccccc32)CC1`, the entry is “inactive”; as for `C=C[C@H](N)CCC(=O)O`, “inactive”.

Consider `O=C(c1cccc(F)c1)N1CCC2(CC1)CCN(c1ccccc1)CC2`, for which the AC50 is 15.8 µM (active). Still for that read-out and setting: as for `Cc1cc(C)c(C)c(S(=O)(=O)ON2C(=O)c3ccccc3C2=O)c1C`, the figure is 28.2 µM (active); as for `COc1ccccc1/C=C/C(=O)c1c2c(c(C)[nH]c1=O)CCCC2`, 12.6 µM (active).
